# Experimental data: PubChem BioAssay (NCI)
# About 83,000 compounds went through this panel and 20% of them were active in at least one assay; those are over-represented in the sample as a whole.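 Treatment: one concentration, 48 hours, 96-well format. Scoring: percent growth, with anything below 10 considered active.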 Values without a mark were called inactive. The source made the active and inactive calls.
# Key:
# Assay in all cases: NCI-60 one-dose screen, 48 h (100 = growth as untreated, 0 = no growth, -100 = all killed)
# Conditions in all cases: 10 µM unless noted
# [1] = system: HCT-15 colon
# [2] = system: HT29 colon
# [3] = system: SNB-75 CNS
# [4] = system: SNB-19 CNS
# [5] = system: U251 CNS
# [6] = system: PC-3 prostate
# [7] = system: SK-MEL-5 melanoma
# [8] = system: UACC-62 melanoma
# [9] = system: LOX IMVI melanoma
# [10] = system: SK-MEL-28 melanoma
# [11] = system: SK-MEL-2 melanoma
# [12] = system: EKVX NSCLC
# [13] = system: UO-31 renal
# [14] = system: TK-10 renal
# [15] = system: ACHN renal
# [16] = system: CAKI-1 renal
# [17] = system: A498 renal
# [18] = system: CCRF-CEM leukemia
# [19] = system: MOLT-4 leukemia
# [20] = system: SN12C renal
Structure (SMILES),growth [1],growth [2],growth [3],growth [4],growth [5],growth [6],growth [7],growth [8],growth [9],growth [10],growth [11],growth [12],growth [13],growth [14],growth [15],growth [16],growth [17],growth [18],growth [19],growth [20]
CCn1cc(Cc2cc(C(=O)Nc3cc4cc(OC)c(OC)cc4c(C)n3)ccc2Cl)cn1,19.3%,2.56% (active),36%,44.7%,48.3%,29.2%,13.3%,43.8%,5.28% (active),35%,42%,47.2%,35%,73.7%,15.7%,47.8%,44.4%,22.4%,42.6%,
C#CCOc1ccc2nc(CCl)c(Cl)c(Nc3cccc(C(F)(F)F)c3)c2c1,36.3%,75.6%,70.5%,98.5%,77.3%,85.1%,58.2%,71.2%,-1.15% (active),108%,84.4%,91.1%,,89.8%,52.1%,77%,104%,20.9%,29.5%,68.6%
CNC(=O)Nc1ccc(-c2ccc3ncnc(Nc4cccc(Cl)c4)c3c2)cc1,45.9%,29%,54.6%,69.6%,54.9%,45.1%,56.1%,64.7%,60.8%,58.9%,65.9%,2% (active),46.5%,-3.72% (active),34.2%,32.1%,-8.06% (active),44.5%,36.7%,
CCOC(=O)CC[C@H](NC(=O)c1ccc(N(C)Cc2cnc3nc(N)nc(N)c3n2)c2ccccc12)C(=O)OCC,30%,12.5%,76%,33.7%,33%,24.3%,23.4%,18.5%,17.6%,47.8%,51.9%,75.2%,20.9%,43.8%,25%,24.1%,35.1%,10.5%,24.8%,
COc1cc2c(cc1OCCCN1CCN(C(=S)SCCC(C#N)(c3ccccc3)c3ccccc3)CC1)N=C[C@@H]1CCCN1C2=O,-89.5% (active),-89.3% (active),-91.5% (active),-44.4% (active),-95.7% (active),-34.9% (active),-100% (active),-72% (active),-100% (active),-82.6% (active),-80% (active),-95.6% (active),,-59.7% (active),-46.1% (active),-44.1% (active),-100% (active),-35% (active),-8.92% (active),-43.9% (active)
COc1ccc(/C=C(/C(=O)N2CCNCC2)c2cc(OC)c(OC)c(OC)c2)cc1O,96.6%,88.1%,28.1%,38.4%,19.6%,26.8%,40%,32.5%,44%,55.5%,10.8%,84.1%,89.7%,92.4%,103%,93.1%,59%,15.4%,25.5%,
COc1ccc(Cl)cc1Nc1nc(C(F)(F)F)ccc1C(=O)N/N=C/c1ccc([N+](=O)[O-])cc1,3.38% (active),2.62% (active),29.5%,22.9%,-27% (active),-5.64% (active),-17.7% (active),17.3%,-32.8% (active),22.8%,-8.38% (active),0.805% (active),-1.49% (active),10.5%,-9.86% (active),4.56% (active),3.24% (active),9.15% (active),2.93% (active),
COC12C=C/C(=C(/C(=O)OCc3cncnc3)C(=O)CCCCCCCCC3(OC)C=C/C(=C(/C(=O)OCc4cncnc4)C(=O)CCCCCCCC1)O3)O2,-49.1% (active),1.94% (active),22.4%,10.9%,-36.5% (active),-55.1% (active),-79.9% (active),-56.9% (active),-61.8% (active),-45% (active),-13.1% (active),-20.5% (active),,-23.6% (active),-93.7% (active),-43.5% (active),-94.1% (active),-18.2% (active),-13.4% (active),-34.7% (active)
CN1CCN(c2ccc(NC3=CC(=O)c4ncncc4C3=O)cc2)CC1,-71.7% (active),-29% (active),-94.7% (active),-91.9% (active),-82.3% (active),-8.86% (active),-94% (active),-89.8% (active),-63.8% (active),-75.3% (active),-54% (active),,-98.3% (active),-82.3% (active),-96.2% (active),-96% (active),-36.7% (active),3.21% (active),-28.4% (active),-75.6% (active)
CCOC(=O)c1cn2ncnc(Oc3ccc(NC(=O)NC4CC4)c(Cl)c3)c2c1C,81.7%,95.1%,83.8%,89%,80.7%,89.2%,88.7%,77.8%,85.4%,107%,110%,89.8%,,113%,96.4%,101%,-0.592% (active),89.2%,88.8%,
COc1ccc2cc(C(=O)N3CCC([C@@H](C)C(=O)NCc4ccc5c(c4)OCO5)CC3)[nH]c2c1,83% [50 µM],89.6% [50 µM],-37.6% [50 µM] (active),25.8% [50 µM],23.6% [50 µM],56.5% [50 µM],63.6% [50 µM],43.7% [50 µM],54.7% [50 µM],77.8% [50 µM],63.6% [50 µM],,41.5% [50 µM],27.1% [50 µM],29.4% [50 µM],60.3% [50 µM],80.4% [50 µM],85.8% [50 µM],78.2% [50 µM],53.2% [50 µM]
